# According to PubChem BioAssay (NCI):
# About 79,000 compounds went through this panel and 15% of them were active in at least one assay; those are over-represented in the sample as a whole. A number with no mark means an inactive call. Calls of active or inactive are those of the source. No stated cut-off is given here; in the data, active means growth inhibition above about 70%; inactive means the rest.
# Experiments:
# [1] = NCI Yeast Anticancer Drug Screen. Data for the rad50 strain (AID 155);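 further: 0% = growth of vehicle-only cultures of the same strain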; details: S. cerevisiae rad50 strain growth inhibition, hits give high values
# In short: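 Inhibition values express reduced yeast growth in compound-treated cultures relative to vehicle-treated controls.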
# [2] = NCI Yeast Anticancer Drug Screen. Data for the mec2-1 strain (AID 157); details: S. cerevisiae mec2-1 strain, hits give high values
# In short: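 Test agents were screened against the mec2-1 yeast strain, with defined DNA repair or cell cycle alteration. Growth was scored as inhibition against vehicle-only controls.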
# [3] = NCI Yeast Anticancer Drug Screen. Data for the sgs1 mgt1 strain (AID 161);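 further: 0% = growth of cultures given vehicle only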; details: S. cerevisiae sgs1 mgt1 strain, hits give high values
# In short: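 Inhibition of yeast growth, normalised to vehicle-treated controls, is reported for a strain bearing genetic alterations in DNA damage repair.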
# [4] = NCI Yeast Anticancer Drug Screen. Data for the cln2 rad14 strain (AID 165);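 further: 0% = growth equal to vehicle treated cultures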; details: S. cerevisiae cln2 rad14 strain, hits give high values
# In short: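 Growth of compound-exposed yeast (cln2 rad14 genotype) measured and expressed as inhibition relative to vehicle.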
# [5] = NCI Yeast Anticancer Drug Screen. Data for the bub3 strain (AID 167); details: S. cerevisiae bub3 mutant strain, hits give high values
# In short: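 Steps: expose the mutant yeast strain to compound; grow alongside vehicle-treated cultures; measure growth; express inhibition against the vehicle cultures.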
# [6] = NCI Yeast Anticancer Drug Screen. Data for the mlh1 rad18 strain (AID 175); details: S. cerevisiae mlh1 rad18 strain growth inhibition, hits give high values
# In short: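 In this whole-cell yeast screen, a strain with altered DNA damage repair is challenged with compound, and its growth is measured against matched vehicle-treated controls.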
# [7] = at 5.0 µM (retest, dose inferred, filed as 0.5)
# [8] = at 50.0 µM (retest, dose inferred, filed as 5.0)
SMILES,"growth inhibition [1, 7]","growth inhibition [1, 8]",growth inhibition ([1]; at 50.0 µM),"growth inhibition [2, 7]","growth inhibition [2, 8]",growth inhibition ([2]; at 50.0 µM),"growth inhibition [3, 7]","growth inhibition [3, 8]",growth inhibition ([3]; at 50.0 µM),"growth inhibition [4, 7]","growth inhibition [4, 8]",growth inhibition ([4]; at 50.0 µM),"growth inhibition [5, 7]","growth inhibition [5, 8]",growth inhibition ([5]; at 50.0 µM),"growth inhibition [6, 7]","growth inhibition [6, 8]",growth inhibition ([6]; at 50.0 µM)
ClC1=C(Cl)C(Cl)(C(Cl)(Cl)Cl)C(Cl)=C1Cl,99% (active),98% (active),99.6% (active),100% (active),99% (active),99.6% (active),99% (active),98% (active),99.7% (active),99% (active),98% (active),99.4% (active),99% (active),98% (active),99.7% (active),99% (active),98% (active),99.4% (active)
O=C(CBr)Oc1ccc(-c2cccc(Br)c2)cc1,1%,99% (active),99.7% (active),6%,99% (active),99.5% (active),15%,100% (active),99.6% (active),-14%,99% (active),98.6% (active),-6%,99% (active),99.6% (active),4%,99% (active),99.2% (active)
O=C(CC1CCCC(CC(=O)c2ccccc2)N1CCc1ccccc1)c1ccccc1 (configuration not stated),39%,97% (active),89.7% (active),23%,99% (active),90.6% (active),41%,98% (active),92.8% (active),27%,97% (active),91.8% (active),41%,98% (active),89.7% (active),34%,98% (active),89.2% (active)
COc1ccc(NC(=O)CC(=O)n2nc(-c3ccccc3)c(N=Nc3ccc(C)cc3)c2-c2ccccc2)cc1,34%,34%,36.9%,28%,28%,5.95%,19%,19%,-6.65%,20%,20%,21%,27%,27%,35.1%,36%,36%,-3.75%
CCCCCC(=O)NNc1ccccc1,18%,89% (active),85.3% (active),1%,76% (active),42.6%,5%,48%,80% (active),0%,51%,78% (active),9%,95% (active),83.1% (active),22%,93% (active),90.8% (active)
Cc1cc(SCC(=O)c2ccc(Br)cc2)cc(C)[o+]1,-14%,80% (active),94.5% (active),4%,95% (active),95% (active),20%,81% (active),91.5% (active),-42%,75% (active),90% (active),-5%,95% (active),93.1% (active),-8%,92% (active),95.1% (active)
CN(C)C1CCC2C(=C1OC(=O)c1ccccc1)C=Cc1ccccc12 (configuration not stated),-1%,11%,25%,2%,16%,13.4%,13%,38%,31.9%,4%,7%,-1.4%,0%,12%,22.9%,21%,53%,67.5%
O=C(C[n+]1ccccc1)c1ccc2ccc3ccc(Cl)cc3c2c1,4%,67%,59.1%,0%,26%,32%,3%,56%,35.5%,2%,39%,-90.4%,-2%,46%,2.15%,29%,82% (active),72.5% (active)
CCS(=O)(=O)c1ccc(NC(=O)OC2CC(C)CCC2C(C)C)cc1 (configuration not stated),14%,90% (active),90.5% (active),18%,94% (active),91.6% (active),15%,91% (active),89.5% (active),12%,91% (active),86.7% (active),11%,94% (active),90.8% (active),20%,92% (active),92.1% (active)
CCCN(CCC)C(=O)CCC(C)=O,0%,-3%,-13.8%,1%,2%,-7.5%,1%,-1%,-23.8%,-7%,3%,41.5%,-1%,-3%,-18.4%,1%,-3%,17.1%
CCOC(=O)CCCCCN,6%,8%,-4.55%,1%,2%,-7.75%,1%,7%,34.1%,9%,-2%,-39.5%,2%,-4%,1.75%,5%,6%,-30.3%
CCCCCCCCCCN1Cc2ccccc2C1,77% (active),99% (active),99% (active),68%,99% (active),97.9% (active),87% (active),99% (active),99% (active),68%,99% (active),97.5% (active),85% (active),99% (active),98% (active),68%,99% (active),99.3% (active)
COc1ccc(C(c2ccc(OC)c(OC)c2)C(Cl)(Cl)Cl)cc1OC,3%,94% (active),89.5% (active),8%,96% (active),93.4% (active),6%,95% (active),94% (active),8%,94% (active),86% (active),3%,97% (active),88.5% (active),6%,94% (active),92.4% (active)
O=NN(CCCl)C(=O)Nc1cc(Cl)ccc1O,-8%,57%,86.2% (active),-8%,30%,36.1%,-5%,46%,72.5% (active),-3%,13%,8.45%,-21%,-16%,37.1%,5%,81% (active),90.1% (active)
CCN(CC)Cc1cc(Nc2c3ccccc3nc3c2[nH]c2ccccc23)ccc1O,-6%,18%,82.5% (active),3%,5%,8.85%,-8%,-19%,2.65%,44%,44%,-3%,9%,3%,-4.65%,-1%,-9%,33.5%
O=C(Nc1ccc(Cl)cc1Cl)OC(Cn1cncn1)c1ccc(Cl)cc1Cl (configuration not stated),71% (active),71% (active),91.2% (active),67%,67%,91.4% (active),77% (active),77% (active),90.5% (active),66%,66%,88.7% (active),72% (active),72% (active),92.5% (active),77% (active),77% (active),90.5% (active)
COc1ccccc1C(=O)c1c(C(=O)O)ccc2ccccc12,-2%,-17%,3.8%,-6%,-28%,6.9%,-3%,-25%,7.75%,-17%,-3%,27.6%,-10%,-5%,13.7%,-4%,-1%,48.6%
CCCCCOCC(=O)OC,-1%,13%,-1.9%,0%,5%,-11.6%,-1%,5%,-16.2%,2%,0%,44.2%,0%,7%,-1.3%,2%,7%,-15.1%
O=C1c2ccccc2CC(Br)c2ccccc21 (configuration not stated),-2%,97% (active),97.2% (active),-4%,94% (active),27.4%,3%,94% (active),81.8% (active),-77%,80% (active),1.7%,-10%,-3%,42.5%,1%,98% (active),97.7% (active)
